{"source": "the supplement of paper PMC8728848", "binders": {"B1": {"name": "E-Selectin (Homo sapiens), P16581 (protein)", "chain": "MIASQFLSALTLVLLIKESGAWSYNTSTEAMTYDEASAYCQQRYTHLVAIQNKEEIEYLNSILSYSPSYYWIGIRKVNNVWVWVGTQKPLTEEAKNWAPGEPNNRQKDEDCVEIYIKREKDVGMWNDERCSKKKLALCYTAACTNTSCSGHGECVETINNYTCKCDPGFSGLKCEQIVNCTALESPEHGSLVCSHPLGNFSYNSSCSISCDRGYLPSSMETMQCMSSGEWSAPIPACNVVECDAVTNPANGFVECFQNPGSFPWNTTCTFDCEEGFELMGAQSLQCTSSGNWDNEKPTCKAVTCRAVRQPQNGSVRCSHSPAGEFTFKSSCNFTCEEGFMLQGPAQVECTTQGQWTQQIPVCEAFQCTALSNPERGYMNCLPSASGSFRYGSSCEFSCEQGFVLKGSKRLQCGPTGEWDNEKPTCEAVRCDAVHQPPKGLVRCAHSPIGEFTYKSSCAFSCEEGFELHGSTQLECTSQGQWTEEVPSCQVVKCSSLAVPGKINMSCSGEPVFGTVCKFACPEGWTLNGSAARTCGATGHWSGLLPTCEAPTESNIPLVAGLSAAGLSLLTLAPFLLWLRKCLRKAKKFVPASSCQSLESDGSYQKPSYIL"}}, "test_in_all_cases": "glycan array binding signal (z-score within array); higher = stronger binding", "conditions_in_all_cases": "glycan notation: IUPAC condensed, linker removed", "key": {"[1]": {"molecular_target": "Fuc(a1-2)Gal(b1-4)[Fuc(a1-3)]GlcNAc(b1-3)Gal(b1-4)[Fuc(a1-3)]GlcNAc", "how_it_was_run": "(§1)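 Arrays were curated from the Consortium for Functional Glycomics database, 3228 in total, and kept only where the protein sequence was available. Binding is expressed as a within-array Z-score. This score was averaged across arrays of the same protein sequence at different concentrations or buffers and across linkers, and negative values can be read as non-binding.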"}, "[2]": {"molecular_target": "Fuc(a1-2)[Gal(a1-3)]Gal(b1-4)Glc", "how_it_was_run": "as §1"}, "Fuc(a1-4)GlcNAc": {"molecular_target": "Fuc(a1-4)GlcNAc", "how_it_was_run": "as §1"}, "[3]": {"molecular_target": "Gal(a1-3)[Gal(a1-4)]Gal(b1-4)GlcNAc", "how_it_was_run": "as §1"}, "[4]": {"molecular_target": "Gal(b1-3)GlcNAc(b1-3)Gal(b1-4)GlcNAc", "how_it_was_run": "as §1"}, "Gal(b1-4)Glc": {"molecular_target": "Gal(b1-4)Glc", "how_it_was_run": "as §1"}, "[5]": {"molecular_target": "Gal(b1-4)GlcNAc(b1-2)Man(a1-3)[Gal(b1-4)GlcNAc(b1-2)Man(a1-6)]Man(b1-4)GlcNAc(b1-4)GlcNAc", "how_it_was_run": "as §1"}, "[6]": {"molecular_target": "Gal(b1-4)GlcNAc(b1-3)Gal(b1-4)Glc", "how_it_was_run": "as §1"}, "[7]": {"molecular_target": "Gal(b1-4)GlcNAc(b1-3)[GlcNAc(b1-6)]Gal(b1-4)GlcNAc", "how_it_was_run": "as §1"}, "[8]": {"molecular_target": "Gal3S(b1-3)[Fuc(a1-4)]GlcNAc", "how_it_was_run": "as §1"}, "Gal3S(b1-4)Glc": {"molecular_target": "Gal3S(b1-4)Glc", "how_it_was_run": "as §1"}, "Gal4S6S(b1-4)GlcNAc": {"molecular_target": "Gal4S6S(b1-4)GlcNAc", "how_it_was_run": "as §1"}, "Gal6S(b1-4)Glc": {"molecular_target": "Gal6S(b1-4)Glc", "how_it_was_run": "as §1"}, "Glc(b1-6)Glc": {"molecular_target": "Glc(b1-6)Glc", "how_it_was_run": "as §1"}, "[9]": {"molecular_target": "GlcNAc(b1-2)Gal(b1-3)GalNAc", "how_it_was_run": "as §1"}, "GlcNAc(b1-3)Gal": {"molecular_target": "GlcNAc(b1-3)Gal", "how_it_was_run": "as §1"}, "GlcNAc(b1-3)GalNAc": {"molecular_target": "GlcNAc(b1-3)GalNAc", "how_it_was_run": "as §1"}, "[10]": {"molecular_target": "GlcNAc(b1-3)[GlcNAc(b1-4)][GlcNAc(b1-6)]GlcNAc", "how_it_was_run": "as §1"}, "[11]": {"molecular_target": "GlcNAc(b1-3)[GlcNAc(b1-6)]GlcNAc(b1-4)GlcNAc", "how_it_was_run": "as §1"}, "[12]": {"molecular_target": "Man(a1-3)[Man(a1-6)]Man(a1-6)[Man(a1-3)]Man", "how_it_was_run": "as §1"}, "[13]": {"molecular_target": "Neu5Ac(a2-3)Gal(b1-3)GalNAc(b1-3)Gal(a1-4)Gal(b1-4)Glc", "how_it_was_run": "as §1"}, "[14]": {"molecular_target": "Neu5Ac(a2-3)Gal(b1-3)[Fuc(a1-4)]GlcNAc", "how_it_was_run": "as §1"}, "[15]": {"molecular_target": "Neu5Ac(a2-3)Gal(b1-3)[Fuc(a1-4)]GlcNAc(b1-3)Gal(b1-4)[Fuc(a1-3)]GlcNAc", "how_it_was_run": "as §1"}, "[16]": {"molecular_target": "Neu5Ac(a2-3)Gal(b1-4)GlcNAc(b1-2)Man(a1-3)[Neu5Ac(a2-3)Gal(b1-4)GlcNAc(b1-2)Man(a1-6)]Man(b1-4)GlcNAc(b1-4)GlcNAc", "how_it_was_run": "as §1"}, "[17]": {"molecular_target": "Neu5Ac(a2-3)Gal(b1-4)[Fuc(a1-3)]GlcNAc(b1-3)Gal", "how_it_was_run": "as §1"}, "[18]": {"molecular_target": "Neu5Ac(a2-6)Gal(b1-4)GlcNAc(b1-2)Man(a1-6)[GlcNAc(b1-2)Man(a1-3)]Man(b1-4)GlcNAc(b1-4)GlcNAc", "how_it_was_run": "as §1"}, "[19]": {"molecular_target": "Neu5Ac(a2-6)GalNAc(b1-4)GlcNAc", "how_it_was_run": "as §1"}, "[20]": {"molecular_target": "Neu5Ac9Ac(a2-6)Gal(b1-4)GlcNAc", "how_it_was_run": "as §1"}, "[21]": {"molecular_target": "Neu5Gc(a2-3)Gal(b1-3)[Fuc(a1-4)]GlcNAc", "how_it_was_run": "as §1"}, "Neu5Gc(a2-6)GalNAc": {"molecular_target": "Neu5Gc(a2-6)GalNAc", "how_it_was_run": "as §1"}}, "note": "Many of the other results were omitted from the sample, so the strongest signals are more common in it than they were.", "data": [{"binder": "B1", "values": [{"measurement": "glycan array binding signal (z-score)", "setting": "[1]", "value": -0.198}, {"measurement": "glycan array binding signal (z-score)", "setting": "[2]", "value": -0.226}, {"measurement": "glycan array binding signal (z-score)", "setting": "Fuc(a1-4)GlcNAc", "value": -0.173}, {"measurement": "glycan array binding signal (z-score)", "setting": "[3]", "value": -0.265}, {"measurement": "glycan array binding signal (z-score)", "setting": "[4]", "value": -0.181}, {"measurement": "glycan array binding signal (z-score)", "setting": "Gal(b1-4)Glc", "value": -0.251}, {"measurement": "glycan array binding signal (z-score)", "setting": "[5]", "value": -0.189}, {"measurement": "glycan array binding signal (z-score)", "setting": "[6]", "value": -0.075}, {"measurement": "glycan array binding signal (z-score)", "setting": "[7]", "value": -0.027}, {"measurement": "glycan array binding signal (z-score)", "setting": "[8]", "value": 1.21}, {"measurement": "glycan array binding signal (z-score)", "setting": "Gal3S(b1-4)Glc", "value": -0.07}, {"measurement": "glycan array binding signal (z-score)", "setting": "Gal4S6S(b1-4)GlcNAc", "value": 0.276}, {"measurement": "glycan array binding signal (z-score)", "setting": "Gal6S(b1-4)Glc", "value": -0.044}, {"measurement": "glycan array binding signal (z-score)", "setting": "Glc(b1-6)Glc", "value": -0.134}, {"measurement": "glycan array binding signal (z-score)", "setting": "[9]", "value": -0.209}, {"measurement": "glycan array binding signal (z-score)", "setting": "GlcNAc(b1-3)Gal", "value": -0.024}, {"measurement": "glycan array binding signal (z-score)", "setting": "GlcNAc(b1-3)GalNAc", "value": -0.266}, {"measurement": "glycan array binding signal (z-score)", "setting": "[10]", "value": -0.261}, {"measurement": "glycan array binding signal (z-score)", "setting": "[11]", "value": -0.105}, {"measurement": "glycan array binding signal (z-score)", "setting": "[12]", "value": -0.209}, {"measurement": "glycan array binding signal (z-score)", "setting": "[13]", "value": -0.173}, {"measurement": "glycan array binding signal (z-score)", "setting": "[14]", "value": 9.04}, {"measurement": "glycan array binding signal (z-score)", "setting": "[15]", "value": 3.76}, {"measurement": "glycan array binding signal (z-score)", "setting": "[16]", "value": -0.122}, {"measurement": "glycan array binding signal (z-score)", "setting": "[17]", "value": 3.07}, {"measurement": "glycan array binding signal (z-score)", "setting": "[18]", "value": -0.282}, {"measurement": "glycan array binding signal (z-score)", "setting": "[19]", "value": -0.117}, {"measurement": "glycan array binding signal (z-score)", "setting": "[20]", "value": -0.181}, {"measurement": "glycan array binding signal (z-score)", "setting": "[21]", "value": 12.1}, {"measurement": "glycan array binding signal (z-score)", "setting": "Neu5Gc(a2-6)GalNAc", "value": -0.239}]}]}
